Measurements from paper PMC12136788.
The full ranking holds about 24,000 sequences; the median of “enrichment r” is about 0.99, and the highest 2% start at about 3.7. These entries were drawn from the full list.

B1: chr18:56819859:56819860:+_ENSG00000166562_ENST00000588875|hu_mus|hu_hu_hu_mus_True|88_88 (ssRNA)
RNA: GGGAGUUCUACAGUCCGACGAUCAACCUUGAUUACUCUGUGAACUAUUGGAAUGUCUCUUCCUUCAACCUUAAAAACAACUAUUUCACCAGCUCUGAUGGGGUCCUCCCGGAAAUUCGUGAGGAACAGCAGAUCUCCUCUGUGCAACAGAGGAUUGAGCAUCA
B2: chr5:145543945:145543946:-_ENSG00000133706_ENST00000545646|hu_hu|hu_hu_hu_mus_True|38_58 (ssRNA)
RNA: GGGAGUUCUACAGUCCGACGAUCCUGAACGGCCAGUGGUGGGAAAUAAUCAAGCCAGUGCUCUGCUUCAGAAAACUUUACUAUCUCGUCAUCAGAGAGGCCAAGGGAUUUCAUAAUGUCCCACUGGUACUUAGAAGAUCCUGCCAACAGAGGAUUGAGCAUCA
B3: chr12:73313434:73313435:-_ENSMUSG00000021087_ENSMUST00000021497|mus_mus|motif|central (ssRNA)
RNA: GGGAGUUCUACAGUCCGACGAUCCAUAUAUCCUAAGAGUACAGGAAGAGCCUCAAAACACCUGUCUCAAAGUUUGCCUCGGAGAUUAUGGUACCAGGAAAGGGAAACAAUCAAUUUGCAGUAACGAGGAAGGAGAGAGCUGUUCAACAGAGGAUUGAGCAUCA
B4: 87970796_87970916_7552_CDS_ENSG00000188994_ENST00000369577|human|control|control (ssRNA)
RNA: GGGAGUUCUACAGUCCGACGAUCUUCUGACUGGCAGAGGUUAUCUUCCUGAAAAUCAUUACUUACAUUUGAAGAAGUAUUAGCUUGGGUCUCUACACUUGUGCUAUCUUCAUUUAUUAAUUUUGUAAUAAACAAUUCUGUUAGCAACAGAGGAUUGAGCAUCA
B5: chr15:93570553:93570554:+_ENSG00000173575_ENST00000394196|hu_hu|motif|central (ssRNA)
RNA: GGGAGUUCUACAGUCCGACGAUCUCUAAGGCCAUAGUGUAUCAUGUCAACCCUUGUUCACGUGCAGGUUUUAGGUGAUGCGGACUCCCUCUUUCUCAACCUGUUAUUUCUACCAACAAUGAAAUCUUUCAAAGCCAGACUCCACAACAGAGGAUUGAGCAUCA
B6: 135292008_135298915_3170_CDS_ENSG00000155561_ENST00000285968|human|control|control (ssRNA)
RNA: GGGAGUUCUACAGUCCGACGAUCAUAUAUGACCUGGUAACAUAGCUCAGCCAGCUGAGGAGAUUCUCGCACCGCCACUGGGCCUGUUCUCCCUUCCGUUCCUUUCUCCAAGAUGUUUAGAAUGGCGUGAAGGCAUGUCCGAGGCAACAGAGGAUUGAGCAUCA
B7: chr1:66463027:66463028:+_ENSMUSG00000015222_ENSMUST00000114013|mus_hu|motif|central (ssRNA)
RNA: GGGAGUUCUACAGUCCGACGAUCUUUUCUUUCAGGAGUGGAAAUUCUGCCUCUCCCGGUUUUAAAAGGCUUUUCUUUUCGGUGUUUCUCAAGAGAUGAUCUCCGAGCUUCCUUUUCAGCUUUCUCCUCUUUAGGAAUAGUUUCCAACAGAGGAUUGAGCAUCA
B8: 18138343_18138463_2469_3pUTR_ENSMUSG00000026740_ENSMUST00000166495|mouse|control|control (ssRNA)
RNA: GGGAGUUCUACAGUCCGACGAUCUUAGAUCCAUGUAUUCAUGUGCAUGUGUCUAUGUGGGCUCGGAUGUGUGUGCUGUACCACAAUAUGAAUGCAGAGGUCAGAGGACAGCUCCUGUGAACAUGUGCUUGCUGGAGAGUGAGUCAACAGAGGAUUGAGCAUCA
B9: chr17:88379672:88379673:+_ENSMUSG00000005370_ENSMUST00000005503|mus_mus|motif|central (ssRNA)
RNA: GGGAGUUCUACAGUCCGACGAUCUCCCUUUUGGGCUUCCUUUGACUUUGAACCUGUAUAUGGCUUUAACAUCCUUUUGCGGACCCAGCCCCUUGUUGGGCUGUCAUCAAAGAACUGUACAUGAACACGGACAGAUUUCCCUUUCAACAGAGGAUUGAGCAUCA
B10: chr2:48026839:48026840:+_ENSG00000116062_ENST00000540021|hu_hu|hu_hu_hu_mus_False|48_78 (ssRNA)
RNA: GGGAGUUCUACAGUCCGACGAUCAUAGUGAGCCACUAGCGUCCUAAAUCUGGAACAAUGGCGAUCAUCCGAAAACUGGCCGAUGAAAAACUUUCCCAGUGAAGUGUCCACAAAGCAAACACCAUACACACGAGUGUGACCAGACAACAGAGGAUUGAGCAUCA
B11: chr1:55207850:55207851:+_ENSMUSG00000025979_ENSMUST00000162364|mus_hu|FALSE|FALSE (ssRNA)
RNA: GGGAGUUCUACAGUCCGACGAUCCCGAUGAUGAAAAUAAGCAUGUGAAAAUAUUCUGUAAAUCCUACGGCAUACUGAUCCUAGUUUCGCUACAGAUGAUUCCUUUAUGCUAACCCUGCUGGGAAAAUAUUUAUUGCUAUUCAGCAACAGAGGAUUGAGCAUCA
B12: chr1:213302989:213302990:+_ENSG00000136643_ENST00000366960|hu_hu|motif|central (ssRNA)
RNA: GGGAGUUCUACAGUCCGACGAUCAGAAGCAACAGCCCCUAGUGCUGAAGAAUCCGAAGAAAGAUUGAGACCAAAAGUUCGGAUGGGAGAAUUUUGAUUGGAAGCCAUUCCAUCAUCUAACUCAGCAAGAGAAUCCACAUCAACCAACAGAGGAUUGAGCAUCA
B13: chr1:163117127:163117128:-_ENSG00000143248_ENST00000313961|hu_mus|hu_hu_hu_mus_False|78_98 (ssRNA)
RNA: GGGAGUUCUACAGUCCGACGAUCUGCUACAAAGGAUGGAGGAAAUAUCACAGGGCAUGAUUUCAUAGCCUGACCAGAUGACUACUUGAUUAGCUCCUUAUAAAAUUCAGAGCGCACAAAGCGGGGCAGAGAAUCCUUCUCCAUCAACAGAGGAUUGAGCAUCA
B14: chr3:131220538:131220539:-_ENSG00000114686_ENST00000264995|hu_mus|motif|central (ssRNA)
RNA: GGGAGUUCUACAGUCCGACGAUCUUCUUCAGAAAGAUGUUCAUCCCACCAAGUACUACUCUUGCUGUGGAGAUUUCGGACAAAGAACAAGAUAUUCUUUCUUCUCUCUAAGCCGGGGUCAGCACCUAGGCCUCUGGCGCCACACAACAGAGGAUUGAGCAUCA
B15: chr6:82862619:82862620:-_ENSMUSG00000000627_ENSMUST00000000641|mus_mus|FALSE|FALSE (ssRNA)
RNA: GGGAGUUCUACAGUCCGACGAUCAACCUGCUUGUAAUUUCCUACACACUUUUCUGGGUUCCUUUUGUCAUCCCUCAAUAGCUAGAAUGUUGUGAAGUUCAUUUUAAAUGGAAGCCAAGGAAAGAGGGCUCAGCCUCCACUCCACAACAGAGGAUUGAGCAUCA
B16: chr4:107545374:107545375:+_ENSMUSG00000028613_ENSMUST00000106731|mus_mus|FALSE|FALSE (ssRNA)
RNA: GGGAGUUCUACAGUCCGACGAUCGUUGAUGGAUAGCCACAAAGCAUAAUUUUAUUUACAAAAAAAUCAAGCCCCUCAAACCUAAAAAAGCUCUCAACUCAAACAUCCUCUGUAAAUACUGUAUUCAAAUGAUGAGUGAAGUUUCAACAGAGGAUUGAGCAUCA
B17: chr1:174973770:174973771:+_ENSG00000116161_ENST00000406752|hu_mus|FALSE|FALSE (ssRNA)
RNA: GGGAGUUCUACAGUCCGACGAUCGAGUUCCGUCUCAAUCUUGGACUUUUCACUUGUAAGAGUAUCACGUAGUCUUUUCCUAGUGGACUUUUCCAGCAAUACUUUGACCUCUUCUAGGUCUUUCUGCAACUCUUCCAAAACGGACAACAGAGGAUUGAGCAUCA
B18: chr22:19452774:19452775:-_ENSG00000070010_ENST00000399523|hu_hu|hu_hu_hu_mus_False|1_68 (ssRNA)
RNA: GGGAGUUCUACAGUCCGACGAUCCUUCUCAUUGUAGUUGAUAGCAAUCACAUCUCCAGUCGUCAGACAGGCAAAGUUUCUCAAUGCAUUUUCUAAUACCGCUUUAGGGUUGGUAAUAUCCAGGAAGUCUGGGCUCUGAGGUUGCAACAGAGGAUUGAGCAUCA
B19: 64993253_64993373_409_3pUTR_ENSMUSG00000029920_ENSMUST00000031984|mouse|control|control (ssRNA)
RNA: GGGAGUUCUACAGUCCGACGAUCCUUCAGCACUAAGAGAAAUUGGUGACGAAGGACGGGCCUGGGAGGGCUGAGGGGCUGCUUCGGGUGCUUCCUCAAUCUUACUCCUUUUCUCAAAGCGAAAACGGUCCAAGUUGAAAAGAUCAACAGAGGAUUGAGCAUCA
B20: chr2:160855017:160855018:-_ENSMUSG00000057133_ENSMUST00000039782|mus_hu|FALSE|FALSE (ssRNA)
RNA: GGGAGUUCUACAGUCCGACGAUCAUCCUUUUCGAGCUCUUCCAUUGUGGCCCAUUUACAAUGUAAGUAGGAAAAAUUUCUAUACUUAACGUAGAACAGCUCCAAGUCGAACGGAGGUUCUCCUGGGUGAACCUCCUGGACAGUCAACAGAGGAUUGAGCAUCA
B21: chr14:63761926:63761927:+_ENSMUSG00000021939_ENSMUST00000006235|mus_mus|FALSE|FALSE (ssRNA)
RNA: GGGAGUUCUACAGUCCGACGAUCCUGCCAAUGUCAAGCAGAGGGAGAAUUGGUUUAUUGGCACAGACAUUCCUUGUUAAACUACAGGGUUAAGUGGUAACUACAACAAAAAGCAAGUUUUUUUUUCCAGACUAGUUUCAUUGUCAACAGAGGAUUGAGCAUCA
B22: chr1:23381596:23381597:+_ENSG00000004487_ENST00000356634|hu_hu|motif|central (ssRNA)
RNA: GGGAGUUCUACAGUCCGACGAUCAGUUGGUAGGGGUUUUAUCCUCUUAUAGAUGCCGAAGUUGAUAAGACCAUGACGCUCGGAAUAACUGUGAACUCGGUGGACAAGCACAGUAUCACUGUUAUAAGGUGCUUCUAAUUGUUGCAACAGAGGAUUGAGCAUCA

Biological target: T1, UNK ZnF1-3 (human, UniProt Q9C0B0 31-174)
T1 sequence: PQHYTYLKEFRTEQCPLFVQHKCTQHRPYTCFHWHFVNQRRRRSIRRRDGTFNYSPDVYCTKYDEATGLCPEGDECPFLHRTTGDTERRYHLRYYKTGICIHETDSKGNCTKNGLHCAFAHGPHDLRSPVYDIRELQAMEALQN
Assay: nsRBNS (natural sequence RNA bind-n-seq); RBNS binding buffer (assumed for nsRBNS): 25 mM Tris pH 7.5, 150 mM KCl, 3 mM MgCl2, 0.01% Triton X-100, 500 ug/ml BSA, 20 U/ml SUPERase-In, 4 C; UNK is unkempt and MSI1 is Musashi-1; names of the RNAs are library labels; protein concentration not given here; high values mean tight binding

Row | Binder | binding signal
1 | B1 | 0.697 enrichment R
2 | B2 | 1.07 enrichment R
3 | B3 | 2.3 enrichment R
4 | B4 | 0.862 enrichment R
5 | B5 | 0.941 enrichment R
6 | B6 | 1.11 enrichment R
7 | B7 | 0.426 enrichment R
8 | B8 | 1.27 enrichment R
9 | B9 | 0.538 enrichment R
10 | B10 | 1.26 enrichment R
11 | B11 | 1.13 enrichment R
12 | B12 | 2.3 enrichment R
13 | B13 | 1.46 enrichment R
14 | B14 | 0.785 enrichment R
15 | B15 | 0.841 enrichment R
16 | B16 | 1.47 enrichment R
17 | B17 | 0.405 enrichment R
18 | B18 | 1.02 enrichment R
19 | B19 | 1.21 enrichment R
20 | B20 | 0.672 enrichment R
21 | B21 | 1.12 enrichment R
22 | B22 | 0.878 enrichment R
